# FBA Mtb inh: Mtb fructose-bisphosphate aldolase inhibition. P9WQA3. inhibition, % at 1 µM. actives 2.3% (n = 360,000). purified M. tuberculosis FBA, fluorescence read-out. AID 588726;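 further: 0% = vehicle and 100% = reference inhibitor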
# SSB-PriA inh: inhibitors of Klebsiella pneumoniae PriA binding to SSB C-terminal tail. AID 1272365. actives 0.6% (n = 430,000). AlphaScreen SSBct-PriA binding, biotinylated peptide. inhibition, % at 33 µM; in the data active means inhibition mostly above about 37%, no sharp cut-off; inactive means mostly below about 20%;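 further: plate controls were negative control peptide for no effect and reference peptide for full effect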
# Mtb bLac sens: beta-lactam sensitization of Mtb H37Rv; M. tuberculosis H37Rv growth with meropenem, percent inhibition; inhibition, % at 25 µM; AID 434955; actives 0.27% (n = 330,000); call rule not given here;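 further: growth measured after seven days incubation then overnight dye step; 0% = bacteria only wells and 100% = bacteria with antibiotic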
# GDH-TPI counter-1: counter-screen for M. tuberculosis FBA inhibitors: GDH-TPI coupled enzymes. GDH-TPI coupled enzyme counterscreen, NADH absorbance. inhibition, % at 4.8 µM. actives 1.2% (n = 360,000); in the data active means inhibition above about 30%;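 further: 0% = DMSO wells and 100% = wells lacking the enzyme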
# Rv3671c protease: inhibits the M. tuberculosis serine protease Rv3671c; P9WHR9; inhibition, % at 5.96 µM; actives 0.048% (n = 320,000); in the data active means inhibition above about 38%;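 further: extracellular domain of Rv3671c used as enzyme; 0% = enzyme with DMSO and 100% = no enzyme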
# Target sequence (P9WHR9 whole entry, looked up, the tested form may be a part): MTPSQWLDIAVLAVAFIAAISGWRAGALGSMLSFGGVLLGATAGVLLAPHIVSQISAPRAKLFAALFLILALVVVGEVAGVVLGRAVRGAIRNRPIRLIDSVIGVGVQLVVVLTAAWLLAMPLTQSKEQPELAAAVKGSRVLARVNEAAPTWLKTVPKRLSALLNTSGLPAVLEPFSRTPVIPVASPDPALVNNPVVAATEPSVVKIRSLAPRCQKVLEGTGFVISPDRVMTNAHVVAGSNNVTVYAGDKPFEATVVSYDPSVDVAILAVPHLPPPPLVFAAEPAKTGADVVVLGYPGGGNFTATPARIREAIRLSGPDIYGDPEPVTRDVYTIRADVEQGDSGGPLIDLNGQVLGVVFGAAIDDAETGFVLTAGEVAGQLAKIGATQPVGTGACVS
# UGM FP inh: Mtb UDP-galactopyranose mutase inhibition; purified UGM, fluorescence polarization probe displacement; inhibition, % at 10 µM; actives 0.06% (n = 320,000); AID 504406; in the data active means inhibition above about 10%, passing the limit was not always enough
# Mtb FBA inh conf: Mtb FBA inhibition, confirmed; shares compounds with FBA Mtb inh; inhibition, % at 1 µM; actives 78% (n = 5,600); purified M. tuberculosis FBA, fluorescence read-out; AID 651616;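 further: 0% = vehicle wells and 100% = reference inhibitor wells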
# GDH-TPI counter-2: inhibits GDH-TPI coupling enzymes, flagging Mtb FBA hits; actives 81% (n = 5,600); inhibition, % at 1 µM; GDH-TPI coupled enzyme counterscreen, fluorescence; shares compounds with FBA Mtb inh; in the data active means inhibition above about 10%
# * marks the source's active call; other numbers are inactive results; u = inconclusive; x = no result shown; + = active, no number. An excerpt weighted towards active compounds, which were near 3.2% of everything screened. Unless noted, no stated cut-off is given here; in the data, active means inhibition above about 27%; inactive means the rest.
SMILES,FBA Mtb inh,SSB-PriA inh,Mtb bLac sens,GDH-TPI counter-1,Rv3671c protease,UGM FP inh,Mtb FBA inh conf,GDH-TPI counter-2
Cc1cccc2c(=O)n3c(cc12)-c1[nH]c2ccccc2c1CC3,83*,-16,x,9,x,x,168*,110*
COCCn1cc(C(=O)N2CCC3(CC2)OCCO3)c2c3ccccc3n(C)c2c1=O,37*,-9,-1,13,1,2,144*,120*
N#Cc1ccc(OCC(=O)NNC(=O)C2CCCCC2)cc1,30*,3,5,8,6,-1,2,0
CC(C)=CC(=O)Nc1nc(-c2cccc(Br)c2)cs1,x,6,x,x,x,x,x,x
CCOC(=O)c1sc2nc(N3CCOCC3)c3c(c2c1N)CC(C)(C)N(C)C3,59*,30,-2,11,9,8,6,5
O=C(NN=Cc1ccc(-c2cccc([N+](=O)[O-])c2)o1)c1ccc([N+](=O)[O-])cc1,x,4,x,x,x,x,x,x
O=C(COc1ccc2oc(-c3ccccc3)cc(=O)c2c1)NCc1ccco1,30*,-6,1,6,-5,2,90*,69*
CCCCNc1c(-c2cccc(-c3cc(C(C)=O)cs3)c2)nc2ccc(C)cn12,0,25,55,26,-2,0,x,x
Cc1cc(=O)oc2cc(OCc3ccc(C(=O)N4CCN(c5ccccc5)CC4)cc3)ccc12,44*,9,37,6,-18,-2,121*,89*
Cn1cc2ccc([N+](=O)[O-])cc2n1,0,-10,3,8,-3,1,x,x
CC1CCC2C(C1)Nc1c(C(=O)O)cccc1C2(C)C (stereo not drawn),77*,2,3,9,-4,0,23,11*
CN(C(=O)COC(=O)c1ccccc1NC(=O)c1ccco1)C1CCS(=O)(=O)C1 (stereo not drawn),-2,-1,-5,4,-2,2,x,x
O=C(Cc1ccccc1)Nc1nnc(-c2cccs2)s1,68*,-11,3,23,6,-4,106*,83*
COc1ccc(-c2cn3cc(C)ccc3n2)cc1Br,30*,19,7,11,-4,0,130*,109*
O=C(CN1CCN(CC(O)c2ccco2)CC1)NCc1ccco1 (stereo not drawn),x,-3,x,x,x,x,x,x
CC(C)(C)c1cc(NC(=O)COC(=O)c2nccnc2N)n(-c2ccccc2)n1,87*,6,u,8,-3,-2,47*,36*
Cc1cccn2c(=O)c3cc(S(=O)(=O)c4ccccc4)c(=N)n(Cc4ccco4)c3nc12,21,-6,-10,6,-5,5,x,x
O=C(Nc1ccc2c(c1)C(=O)Nc1ccccc1O2)c1ccco1,x,9,x,x,x,x,x,x
Nc1nc2ccccc2cc1S(=O)(=O)c1ccccc1,51*,-8,1,-3,0,-2,116*,98*
CC(C)c1cc(=O)n2c(nc3ccccc32)[nH]1,45*,-37,7,3,4,-1,119*,108*
CN(C)c1ccc(C=Nc2ccccc2NC(=O)C2CCC(C)(C(=O)O)C2(C)C)cc1 (stereo not drawn),x,-11,x,x,x,x,x,x
C=C(C)COc1ccc2c(C)c(CC(=O)OC)c(=O)oc2c1C,89*,-15,8,30,-9,1,76*,62*
O=C(CNc1cccc2ccccc12)c1ccc([N+](=O)[O-])cc1,28*,9,95,1,3,-1,56*,36*
Cc1cc(=O)[nH]c(-n2nc(C)c(CCC(=O)NCCc3ccccc3)c2C)n1,x,-4,x,x,x,x,x,x
O=Cc1cc2cc3c(cc2nc1Cl)OCCO3,x,12,-5,x,-8,-5,x,x
SMILES,FBA Mtb inh,SSB-PriA inh,Mtb bLac sens,GDH-TPI counter-1,Rv3671c protease,UGM FP inh,Mtb FBA inh conf,GDH-TPI counter-2
O=C1c2ccccc2NC(c2ccc(F)cc2)N1Cc1ccccc1 (stereo not drawn),57*,0,-2,7,-3,2,79*,55*
O=C(O)COc1ccc(-c2nc(-c3ccccc3)c(-c3ccccc3)[nH]2)cc1,98*,8,3,11,8,4,86*,73*
COc1ccc2c(C)c(CCC(=O)N3C[C@H]4C[C@@H](C3)c3cccc(=O)n3C4)c(=O)oc2c1,68*,x,-4,10,-9,-3,118*,128*
CC(=O)NC(c1cc(Cl)c2ccccc2c1O)C(C)C (stereo not drawn),8,-5,2,8,-9,2,x,x
CCn1c(=O)c2cc(C(=O)NCCOC)sc2c2ccccc21,51*,-4,-9,21,-5,1,57*,43*
Cc1nc(NC(=O)c2ccco2)sc1C(=O)O,2,2,0,12,3,-1,x,x
COc1cccc(OC)c1C(=O)NC[C@@H](c1cccn1C)N1CCCC1,x,-15,x,x,x,x,x,x
Cc1cccc2[nH]c3c(N4CCN(C(=O)c5ccco5)CC4)ncnc3c12,44*,12,5,17,-20,-1,58*,42*
O=C(/C=C/c1ccco1)NC(=S)Nc1ccccc1N1CCCC1,-5,22,4,27,-7,0,x,x
N=c1oc2cc(O)ccc2cc1C(=O)Nc1ccc(Cl)cc1,103*,-9,93,10,7,-1,+,+
COCCN1CC(O)=C(c2nc3ccccc3c(=O)[nH]2)C1=N,46*,-27,-9,20,-4,1,x,+
COc1ccc(-c2nsc(SCC(=O)N3CCN(c4ccccc4)CC3)n2)cc1,x,-18,x,x,x,x,x,x
COC(=O)c1c(Cl)c2n3ccccc3c(C)c(-c3ccccc3)c-2c1C(=O)OC,1,-4,-1,16,0,x,x,x
CCn1cnc2c(oc3ccccc32)c1=O,44*,-11,-10,1,6,2,177*,127*
COc1ccc2oc(C(=O)OCC(=O)N3CCCC3=O)c(C)c2c1,45*,-14,-18,2,1,4,73*,36*
Cc1cc(=O)oc2cc(NC(=O)CN3C(=O)NC(C)(c4ccccc4)C3=O)ccc12 (stereo not drawn),61*,-10,-12,11,-17,0,137*,103*
COc1cc(Cn2cc(CC(=O)Nc3nccs3)c3ccccc32)cc(OC)c1,x,9,x,x,x,x,x,x
CCCc1cc(=O)[nH]c(SCC(=O)Nc2sc3c(c2C#N)CCC(C)C3)n1 (stereo not drawn),37*,6,-1,4,1,1,99*,73*
CCCc1cc(NC(=O)COC(=O)c2nccnc2N)n(-c2ccccc2)n1,85*,-3,x,16,7,-2,51*,45*
COc1ccc(-c2c(C#N)c(N)n(N)c(=O)c2C#N)cc1Cl,4,-4,5,13,-3,3,x,x
CCOc1ccc(C(=O)N/N=C/c2cc([N+](=O)[O-])cs2)cc1,-2,x,99,12,-8,2,x,x

# Screening data (PubChem BioAssay)
